Laboratory results as given in PubChem BioAssay (Tox21).
Results filed as inconclusive are left out. Values without a mark were called inactive. Calls of active or inactive are those of the source. Calls come from the whole dose curve; as a rule, active = well fitted cell-killing curve with a large enough effect in the repeat runs; inconclusive = weak or mixed curves, or effect the other way; inactive = no such curve, though single readings can be large or run the other way. Where a SMILES comes first, the peptide text is derived from it. [ ]: non-standard residue; d: D form. pGlu = O=C1CC[C@@H](C(=O)O)N1
% is set by controls: 0 for no effect and ±100 for the full control effect.

Experiment: qHTS assay to identify small molecule agonists of the vitamin D receptor (VDR) signaling pathway - cell viability counter screen (AID 743224); note: nearly all actives have a fitted effect of over 50% in size
Conditions: VDR-bla HEK293T viability, CellTiter-Glo luminescence, 16 h; series mostly up to 62.6 µM
Source text: U.S. Tox21 Program National Center for Advancing Translational Sciences [NCATS] NIH Chemical Genomics Center [NCGC] U.S. Environmental Protection Agency [EPA] National Institutes of Environmental Health Sciences [NIEHS] National Toxicology Program [NTP] U.S. Food and Drug Administration [FDA] Tox21 Assay Overview: The vitamin D receptor (VDR), a member of nuclear hormone receptor superfamily, plays a critical role in calcium homeostasis and bone metabolism. It is also involved in cell differentiation and growth, and thrombogenicity. […] The cytotoxicity of the Tox21 compound library against the VDR-bla cell line was tested in parallel by measuring the cell viability using CellTiter-Glo assay (Promega, Madison, WI) in the same wells.
Tox21 Assay Protocol Summary: VDR-bla cells were dispensed at 2,000 cells/6 uL/well into black wall/clear-bottom 1536-well plates using a Multidrop Combi (Thermo Fisher Scientific, Waltham, MA) dispenser. After the assay plates were incubated at a 37C and 5% CO2 for 4 h, 23 nL of compounds dissolved in DMSO, positive controls or DMSO only was transferred to the assay plate by a Pintool station (Kalypsys, San Diego, CA). The plates were incubated at 37C and 5% CO2 for 16 h. After 1 uL of LiveBLAzerTM B/G FRET substrate was added using a Bioraptr Flying Reagent Dispenser (FRD) workstation (Beckman Coulter, Indianapolis, IN, USA), the plates were incubated at room temperature for 2 h, and fluorescence intensity was measured by an Envision plate reader (PerkinElmer, Shelton, CT). For cell viability readout that measures cytotoxicity, 3 ul/well of CellTiter-Glo reagent was added into the assay plates using a FRD. After 30 min incubation at room temperature, the luminescence intensity in the plates was measured using a ViewLux (PerkinElmer) plate reader.
In the case of `CC(=O)c1ccc2ccccc2c1`, the outcome is reported as “inactive”.
For `CC(C(=O)O)c1cccc(Oc2ccccc2)c1` (stereo not given), the outcome was “inactive”.
For `CCN[C@H]1C[C@H](C)S(=O)(=O)c2sc(S(N)(=O)=O)cc21`, the outcome was “inactive”.
For `CCC1C(=O)OCC1Cc1cncn1C` (stereo not given), the outcome was “inactive”.
For `Cc1coc2ccccc2c1=O`, the outcome was “inactive”.
In the case of `CC1(C)OC[C@@H](COC(=O)CCc2ccc(OC[C@@H](O)CNCCNC(=O)N3CCOCC3)cc2)O1`, the outcome is reported as “inactive”.
With `CC/C=C\CCOC(C)OCC` (stereo not given) the outcome was “inactive”.
For `CN1CCC(=C2c3ccccc3CCc3cccnc32)CC1`, the outcome was “inactive”.
In the case of `C=C(C)C(=O)OCC(O)CO` (stereo not given), the outcome is reported as “inactive”.
In the case of `CC(C)C[C@@H](N)C(=O)O`, the outcome is reported as “inactive”.
For `CC(=O)c1cnccn1`, the outcome was “inactive”.
With `C[N+](C)(C)CCCCCCCCCC[N+](C)(C)C` the outcome was “inactive”.
For `CCCO[Si](OCCC)(OCCC)OCCC`, the outcome was “inactive”.
In the case of `Cc1nc(C2CCCCC2)c(-c2ccc(S(N)(=O)=O)c(F)c2)o1`, the outcome is reported as “inactive”.
In the case of `CCN1C=CN(C)C1C` (stereo not given), the outcome is reported as “inactive”.
With `N[C@@H](CCC(=O)O)C(=O)O` the outcome was “inactive”.
With `CO[C@@]1(NC(=O)CSC[C@@H](N)C(=O)O)C(=O)N2C(C(=O)O)=C(CSc3nnnn3C)CS[C@@H]21` the outcome was “inactive”.
With `O=C(O)CNC(=O)c1ccc(CO)o1` the outcome was “inactive”.
For `CC(C)C(=O)OC(=O)C(C)C`, the outcome was “inactive”.
For `C=COCC1CCC(COC=C)CC1` (stereo not given), the outcome was “inactive”.
For `CCCCCCC#CC(=O)OC`, the outcome was “inactive”.
For `c1ccc(CCc2ccccc2)cc1`, the outcome was “inactive”.
In the case of `C[N+]1(C)CCCC(OC(=O)C(O)(c2ccccc2)c2ccccc2)C1` (stereo not given), the outcome is reported as “inactive”.
For `CC(=O)Oc1cccc(C)c1`, the outcome was “inactive”.
In the case of `CN(C)CCN(C)CCN(C)C`, the outcome is reported as “inactive”.
In the case of `CCCCOCCOC(=O)CCCCCCCCC(=O)OCCOCCCC`, the outcome is reported as “inactive”.
For `C=CC(C)(CCC=C(C)C)OC(=O)CC` (stereo not given), the outcome was “inactive”.
With `C1CCC2=NCCCN2CC1` the outcome was “inactive”.
With `CCN[C@@H]1C[C@H](N)[C@@H](OC2OC(CN)=CCC2N)[C@H](O)[C@H]1O[C@H]1OC[C@](C)(O)[C@H](NC)[C@H]1O` (stereo not given in full) the activity change, negative = cytotoxicity was 0.0384% [at 0.55 µM].
In the case of `CC(C)(C#N)Nc1nc(Cl)nc(NC2CC2)n1`, the outcome is reported as “inactive”.
For `COc1c(N2CCNC(C)C2)c(F)cc2c(=O)c(C(=O)O)cn(C3CC3)c12` (stereo not given), the outcome was “inactive”.
With `CNCC(O)c1ccc(O)c(O)c1` (stereo not given) the outcome was “inactive”.
In the case of `CCNC(=O)[C@@H]1CCCN1C(=O)[C@H](CCCN=C(N)N)NC(=O)[C@H](CC(C)C)NC(=O)CNC(=O)[C@H](Cc1ccc(O)cc1)NC(=O)[C@H](CO)NC(=O)[C@H](Cc1c[nH]c2ccccc12)NC(=O)[C@H](Cc1cnc[nH]1)NC(=O)[C@@H]1CCC(=O)N1` ([pGlu]HWSYGLRP-NHEt), the outcome is reported as “inactive”.
For `O=C(O)CCCC[P+](c1ccccc1)(c1ccccc1)c1ccccc1`, the outcome was “inactive”.
For `CN1[C@@H]2CC[C@H]1CC(OC(=O)C(O)c1ccccc1)C2` (stereo not given in full), the outcome was “inactive”.
In the case of `O=C(c1ccccc1)C1(O)CCCCC1`, the outcome is reported as “inactive”.
With `Nc1c2c(nc3c1CCC3)CCCC2` the outcome was “inactive”.
In the case of `COc1ccc2cc1Oc1cc3c(cc1OC)CC[N+](C)(C)[C@H]3Cc1ccc(cc1)Oc1c(OC)c(OC)cc3c1[C@@H](C2)[N+](C)(C)CC3`, the outcome is reported as “inactive”.
With `CCCCCC(C)N` (stereo not given) the outcome was “inactive”.
For `CC(C)(C)C(=O)c1ccccc1`, the outcome was “inactive”.
